Results filed as inconclusive are left out. Calls of active or inactive are those of the source. The calls were made as follows, unless noted: active = hit-call score of the fitted dose curve at least 0.9, where 1 is the maximum; inactive = score below 0.9.

What is called AC50 is the concentration at which the activity in the assay is half-maximal.

Test [1] can be described thus: ATG_NF_kB_CIS: Attagene CIS-FACTORIAL HepG2 Assay for human Nuclear Factor Kappa B (NF-kB) (AID 2282991). The conditions noted are these: HepG2 Attagene cis-factorial NF-kB reporter mRNA; actives raise or lower the signal. The essentials:
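HepG2 cells transiently transfected with multiplexed cis-element reporter units measuring endogenous transcription factor activity; reporter mRNA read 24 h after dosing by RT-PCR, fluorescent labelling, HpaI digestion and capillary electrophoresis. Bidirectional fit against DMSO baseline.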

Test [2] can be described thus: ATG_NRF2_ARE_CIS: Attagene CIS-FACTORIAL HepG2 Assay for human Nuclear Factor Erythroid 2 Related Factor 2 (NFR2) response to Antioxidant Response Elements (ARE) (AID 2282992). The conditions noted are these: HepG2 Attagene ARE/NRF2 reporter, transcription factor activity; actives raise or lower the signal. The essentials: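 Cis-factorial assay: transfected HepG2 reporter library, 24 h dosing, mRNA readout via RT-PCR/CE; DMSO-referenced bidirectional analysis.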

Test [3] can be described thus: ATG_Oct_MLP_CIS: Attagene CIS-FACTORIAL HepG2 Assay for human Octamer-Binding Transcription Factor (Oct) (AID 2282993). The conditions noted are these: HepG2 Attagene cis-factorial Oct reporter, mRNA; actives raise or lower the signal. In a few lines: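 Cells of the HepG2 line express promoter-controlled reporter sequences whose mRNA levels, after 24 h treatment, are measured by RT-PCR and capillary electrophoresis. Increases and decreases are scored relative to DMSO.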

The target in test [4] is human Peroxisome Proliferator-activated Receptor delta (PPARd), PPARD (gene 5467) (UniProt Q03181). As to the kind of experiment: ATG_PPARd_TRANS: Attagene TRANS-FACTORIAL HepG2 Assay for human Peroxisome Proliferator-activated Receptor delta (PPARd) (AID 2283002; active = hit-call score of the fitted dose curve at least 0.9, where 1 is the maximum). In a few lines: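 Transient HepG2 transfection (multiple GAL4-UAS RTUs, chimeric receptor-Gal4); 24 h dosing; total RNA → oligo(dT) RT → PCR → 6-FAM primer extension → HpaI cut → CE. Positive direction vs DMSO.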

Test [5] has as its target human Retinoic Acid Receptor beta (RARb), RARB (gene 5915) (UniProt P10826). As to the kind of experiment: ATG_RARb_TRANS: Attagene TRANS-FACTORIAL HepG2 Assay for human Retinoic Acid Receptor beta (AID 2283004; active = hit-call score of the fitted dose curve at least 0.9, where 1 is the maximum). In a few lines: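 HepG2 cells were transiently transfected with GAL4-UAS reporter units that report activity of exogenous chimeric NR-Gal4 proteins, then exposed to compound for 24 h. Reporter mRNA was quantified by RT-PCR with capillary electrophoresis fluorescence, as gain of signal over DMSO.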

The target of test [6] is Nuclear receptor subfamily 1 group I member 2 (Homo sapiens) (UniProt O75469). As to the kind of experiment: ATG_PXR_TRANS: Attagene TRANS-FACTORIAL HepG2 Assay for human Pregnane X Receptor (PXR) (AID 2283008; active = hit-call score of the fitted dose curve at least 0.9, where 1 is the maximum). In a few lines:
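Fluorescence intensity of FAM-labelled, HpaI-digested reporter amplicons, separated by capillary electrophoresis, quantifies induction. HepG2 cells with PXR-Gal4 trans-reporter system were exposed 24 h; DMSO defines baseline.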

In test [7] the target is human RAR-related Orphan Receptor beta (RORb), RORB (gene 6096) (UniProt Q92753). As to the kind of experiment: ATG_RORb_TRANS: Attagene TRANS-FACTORIAL HepG2 Assay for human RAR-related Orphan Receptor beta (RORb) (AID 2283010; active = hit-call score of the fitted dose curve at least 0.9, where 1 is the maximum). In a few lines: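 Readout is reporter-gene mRNA induction, detected as fluorescence after RT-PCR and capillary electrophoresis, fitted for gain of signal against DMSO controls. Transiently transfected HepG2 liver cells carrying GAL4-UAS reporter constructs were treated for 24 hours.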

Test [8] has as its target human RAR-related Orphan Receptor gamma (RORg), RORC (gene 6097) (UniProt P51449). As to the kind of experiment: ATG_RORg_TRANS: Attagene TRANS-FACTORIAL HepG2 Assay for human RAR-related Orphan Receptor gamma (RORg) (AID 2283011; active = hit-call score of the fitted dose curve at least 0.9, where 1 is the maximum). In a few lines: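 HepG2 cells transiently transfected with GAL4-UAS reporter units and chimeric RORg-Gal4 construct; after 24 h chemical exposure, reporter mRNA measured by RT-PCR with fluorescent capillary electrophoresis, gain of signal fitted against DMSO.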

For test [9], the target named is Retinoic acid receptor RXR-alpha (Homo sapiens) (UniProt P19793). As to the kind of experiment: ATG_RXRa_TRANS: Attagene TRANS-FACTORIAL HepG2 Assay for human Retinoid X Receptor alpha (RXRa) (AID 2283012; active = hit-call score of the fitted dose curve at least 0.9, where 1 is the maximum). In a few lines:
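Transient transfection of human HepG2 with multiple GAL4-UAS reporter constructs; 24 h compound exposure; total RNA isolated, reverse-transcribed, PCR-amplified, 6-FAM labelled, HpaI-cut, resolved by capillary electrophoresis. Positive-direction fit versus DMSO.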

The target of test [10] is human Peroxisome Proliferator-activated Receptor alpha (PPARa), PPARA (gene 5465) (UniProt Q07869). As to the kind of experiment: ATG_PPARa_TRANS: Attagene TRANS-FACTORIAL HepG2 Assay for human Peroxisome Proliferator-activated Receptor alpha (PPARa) (AID 2283001; active = hit-call score of the fitted dose curve at least 0.9, where 1 is the maximum;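 as to AC50: potency for gain of reporter signal over DMSO so agonist or activator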). The essentials: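 Read-out is fluorescence of reporter cDNA fragments resolved by capillary electrophoresis after RT-PCR. Human HepG2 liver cells carried transfected PPARa-Gal4 chimera and GAL4-UAS reporter units, treated 24 h; activity scored as increase over DMSO.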

Test [11] addresses Peroxisome proliferator-activated receptor gamma (Homo sapiens) (UniProt P37231). As to the kind of experiment: ATG_PPARg_TRANS: Attagene TRANS-FACTORIAL HepG2 Assay for human Peroxisome Proliferator-activated Receptor-gamma (PPARg) (AID 2283007; active = hit-call score of the fitted dose curve at least 0.9, where 1 is the maximum). The essentials: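 HepG2 cells transiently transfected with multiplexed GAL4-UAS reporter units and exogenous chimeric NR-Gal4 proteins; reporter mRNA quantified after 24 h compound exposure by RT-PCR, fluorescent labelling, HpaI digestion and capillary electrophoresis; gain-of-signal fitted versus DMSO baseline.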

Test [12] is described as follows: BSK_3C_TissueFactor: BioMAP Diversity Plus: 3C Assay for Tissue Factor Biomarker Activity (AID 2282997). The conditions noted are these: BioMAP 3C HUVEC, tissue factor biomarker readout; actives raise or lower the signal. In a few lines:
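HUVEC were treated 24 h, then surface tissue factor measured by ELISA and fitted bidirectionally against DMSO. Parallel SRB total-protein staining assessed overt cytotoxicity at the same time point.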

Test [13] is described as follows: BSK_3C_uPAR: BioMAP Diversity Plus: 3C Assay for Urokinase-type plasminogen activator receptor (uPAR) Biomarker Activity (AID 2282998). The conditions noted are these: BioMAP 3C HUVEC, uPAR biomarker ELISA; actives raise or lower the signal. The essentials: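 Endothelial primary cells of human umbilical vein origin received test chemical; 24 h later uPAR was assayed by ELISA. Fitting was bidirectional, DMSO as negative control.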
A general note: ELISA stands for enzyme-linked immunosorbent assay.

Test [14] in a line: BSK_3C_VCAM1: BioMAP Diversity Plus: 3C Assay for Vascular cell adhesion molecule 1 (VCAM1) Biomarker Activity (AID 2282999). The conditions noted are these: BioMAP 3C HUVEC, VCAM1 ELISA, cytokine-stimulated; actives raise or lower the signal. In a few lines: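 Endothelial cells from human umbilical vein are treated with test chemical. At 24 h, VCAM-1 is measured by ELISA, and responses in either direction are fitted relative to DMSO.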

The nature of test [15]: BSK_4H_Eotaxin3: BioMAP Diversity Plus: 4H Assay for Eotaxin 3 Biomarker Activity (AID 2283000).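 Also: CCL26 protein level quantified by ELISA in parallel with SRB cytotoxicity check.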 The conditions noted are these: primary human endothelial cells (HUVEC); actives raise or lower the signal. In a few lines:
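Eotaxin-3 (CCL26) levels were measured by ELISA in HUVEC primary cultures 24 h post-dosing. Gain or loss of signal was fitted in both directions, with DMSO serving as baseline and negative control.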

Read-out in test [16]: Intercellular Adhesion Molecule 1 (ICAM1), ICAM1 (gene 3383)
As to the kind of experiment: BSK_3C_ICAM1: BioMAP Diversity Plus: 3C Assay for Intercellular Adhesion Molecule 1 (ICAM1) Biomarker Activity (AID 2283003). The conditions noted are these: primary human endothelial cells (HUVEC); actives raise or lower the signal. In a few lines: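 ICAM-1 levels measured by ELISA after HUVEC cultures in the 3C system had been dosed for 24 h. Gain or loss of signal relative to DMSO was fitted in both directions.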

Test [17] in a line: BSK_3C_Proliferation: Cell Proliferation Assessment in the BioMAP Diversity Plus: 3C Assay (AID 2283006). The conditions noted are these: primary human endothelial cells (HUVEC). In a few lines: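 Read-out is total protein by SRB absorbance at 560 nm, taken as a proxy for relative cell number. Primary human umbilical vein endothelium cultured below confluence was dosed for 48 h, TCA-fixed and SRB-stained; curves were fitted bidirectionally versus DMSO.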

Test [18] addresses human Retinoic Acid Receptor gamma (RARg), RARG (gene 5916) (UniProt P13631). As to the kind of experiment: ATG_RARg_TRANS: Attagene TRANS-FACTORIAL HepG2 Assay for human Retinoic Acid Receptor gamma (RARg) (AID 2283009; active = hit-call score of the fitted dose curve at least 0.9, where 1 is the maximum). The essentials:
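Transient transfection of HepG2 with multi-reporter constructs, then 24 h chemical treatment. Total RNA isolated, reverse-transcribed, PCR-amplified, fluorescently labelled and resolved by capillary electrophoresis; activity scored as mRNA induction versus DMSO.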

Test [19] deals with Cellular tumor antigen p53 (Homo sapiens) (UniProt P04637). As to the kind of experiment: ATG_p53_CIS: Attagene CIS-FACTORIAL HepG2 Assay for human p53 Transcription Factor (AID 2282994). The conditions noted are these: HepG2 p53 cis-element reporter, Attagene mRNA; actives raise or lower the signal. The essentials: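 Using HepG2 hepatoma cells carrying cis-acting multiplexed reporters, mRNA induction is detected after a 24 h exposure. Gain- and loss-of-signal responses are fitted relative to DMSO-treated cells.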

Test [20] concerns the target Retinoic acid receptor alpha (Homo sapiens) (UniProt P10276). As to the kind of experiment: ATG_RARa_TRANS: Attagene TRANS-FACTORIAL HepG2 Assay for human Retinoic Acid Receptor alpha (RARa) (AID 2283005; active = hit-call score of the fitted dose curve at least 0.9, where 1 is the maximum). The essentials:
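Reporter transcripts, measured by RT-PCR with fluorescent labeling and capillary electrophoresis after 24 h dosing, reflect activity of an exogenous human RARa–GAL4 fusion in transiently transfected HepG2. Fitted for increase relative to DMSO.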

Chain of human Retinoic Acid Receptor gamma (RARg), RARG (gene 5916) (P13631 whole entry, looked up): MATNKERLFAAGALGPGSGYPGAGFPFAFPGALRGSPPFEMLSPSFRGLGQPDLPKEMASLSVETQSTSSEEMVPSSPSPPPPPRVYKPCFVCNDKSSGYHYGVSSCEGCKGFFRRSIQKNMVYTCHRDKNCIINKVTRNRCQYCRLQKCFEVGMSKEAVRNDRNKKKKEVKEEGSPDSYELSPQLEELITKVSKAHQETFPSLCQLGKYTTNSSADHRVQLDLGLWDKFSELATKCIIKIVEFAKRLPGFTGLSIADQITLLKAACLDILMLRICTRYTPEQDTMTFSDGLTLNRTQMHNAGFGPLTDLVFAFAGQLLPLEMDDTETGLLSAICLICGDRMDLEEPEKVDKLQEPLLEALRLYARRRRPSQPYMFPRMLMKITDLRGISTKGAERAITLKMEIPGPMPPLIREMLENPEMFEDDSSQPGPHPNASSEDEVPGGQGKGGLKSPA
Chain of human Retinoic Acid Receptor beta (RARb), RARB (gene 5915) (P10826 whole entry, looked up, the tested form may be a part): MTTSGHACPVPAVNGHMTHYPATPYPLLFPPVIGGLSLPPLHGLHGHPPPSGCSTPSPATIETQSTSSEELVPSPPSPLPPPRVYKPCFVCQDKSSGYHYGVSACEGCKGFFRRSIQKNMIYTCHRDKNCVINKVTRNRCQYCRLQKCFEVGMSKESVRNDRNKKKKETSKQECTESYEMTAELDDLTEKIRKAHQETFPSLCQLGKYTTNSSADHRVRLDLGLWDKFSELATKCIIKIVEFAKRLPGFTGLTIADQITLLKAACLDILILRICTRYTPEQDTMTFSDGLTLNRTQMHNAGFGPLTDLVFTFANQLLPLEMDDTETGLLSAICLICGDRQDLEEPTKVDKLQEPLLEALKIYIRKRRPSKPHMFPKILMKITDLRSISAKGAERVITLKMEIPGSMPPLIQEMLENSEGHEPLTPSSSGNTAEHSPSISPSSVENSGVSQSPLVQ
Chain of Cellular tumor antigen p53 (Homo sapiens) (P04637 whole entry, looked up): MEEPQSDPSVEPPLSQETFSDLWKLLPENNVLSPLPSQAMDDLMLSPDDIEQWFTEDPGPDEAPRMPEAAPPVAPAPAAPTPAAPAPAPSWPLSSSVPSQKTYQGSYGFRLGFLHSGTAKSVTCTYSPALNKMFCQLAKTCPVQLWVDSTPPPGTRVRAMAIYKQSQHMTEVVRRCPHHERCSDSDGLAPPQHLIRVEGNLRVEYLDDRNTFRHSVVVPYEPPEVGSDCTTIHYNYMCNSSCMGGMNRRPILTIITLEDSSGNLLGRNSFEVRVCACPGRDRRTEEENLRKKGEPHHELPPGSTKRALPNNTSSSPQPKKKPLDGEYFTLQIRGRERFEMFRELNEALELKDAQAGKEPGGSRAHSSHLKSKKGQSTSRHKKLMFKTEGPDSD
Chain of Retinoic acid receptor RXR-alpha (Homo sapiens) (P19793 whole entry, looked up, the tested form may be a part): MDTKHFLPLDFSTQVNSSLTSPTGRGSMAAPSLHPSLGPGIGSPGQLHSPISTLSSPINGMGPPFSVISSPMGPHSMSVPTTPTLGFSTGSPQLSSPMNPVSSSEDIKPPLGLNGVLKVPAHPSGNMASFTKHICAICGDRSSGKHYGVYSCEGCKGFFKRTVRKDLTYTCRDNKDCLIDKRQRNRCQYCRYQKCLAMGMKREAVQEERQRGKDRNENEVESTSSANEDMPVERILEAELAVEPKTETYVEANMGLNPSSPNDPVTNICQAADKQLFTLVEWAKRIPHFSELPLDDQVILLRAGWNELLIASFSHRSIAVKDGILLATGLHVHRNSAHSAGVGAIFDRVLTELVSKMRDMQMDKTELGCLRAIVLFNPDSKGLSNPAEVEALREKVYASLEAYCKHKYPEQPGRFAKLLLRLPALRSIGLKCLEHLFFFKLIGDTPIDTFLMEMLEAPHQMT
Chain of Peroxisome proliferator-activated receptor gamma (Homo sapiens) (P37231 whole entry, looked up, the tested form may be a part): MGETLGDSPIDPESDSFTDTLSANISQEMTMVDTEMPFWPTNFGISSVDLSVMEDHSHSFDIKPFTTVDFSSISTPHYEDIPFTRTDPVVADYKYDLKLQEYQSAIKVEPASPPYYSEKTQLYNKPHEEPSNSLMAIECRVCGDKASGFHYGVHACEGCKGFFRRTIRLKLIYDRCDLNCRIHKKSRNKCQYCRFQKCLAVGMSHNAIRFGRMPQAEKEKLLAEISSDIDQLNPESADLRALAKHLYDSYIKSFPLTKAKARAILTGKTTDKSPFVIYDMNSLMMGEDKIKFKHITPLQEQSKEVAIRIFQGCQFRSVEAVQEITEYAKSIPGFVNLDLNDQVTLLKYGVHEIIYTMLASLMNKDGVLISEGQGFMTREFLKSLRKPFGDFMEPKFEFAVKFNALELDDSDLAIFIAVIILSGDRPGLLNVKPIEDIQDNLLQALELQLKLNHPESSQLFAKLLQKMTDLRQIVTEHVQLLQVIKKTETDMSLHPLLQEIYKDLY
Chain of human RAR-related Orphan Receptor gamma (RORg), RORC (gene 6097) (P51449 whole entry, looked up, the tested form may be a part): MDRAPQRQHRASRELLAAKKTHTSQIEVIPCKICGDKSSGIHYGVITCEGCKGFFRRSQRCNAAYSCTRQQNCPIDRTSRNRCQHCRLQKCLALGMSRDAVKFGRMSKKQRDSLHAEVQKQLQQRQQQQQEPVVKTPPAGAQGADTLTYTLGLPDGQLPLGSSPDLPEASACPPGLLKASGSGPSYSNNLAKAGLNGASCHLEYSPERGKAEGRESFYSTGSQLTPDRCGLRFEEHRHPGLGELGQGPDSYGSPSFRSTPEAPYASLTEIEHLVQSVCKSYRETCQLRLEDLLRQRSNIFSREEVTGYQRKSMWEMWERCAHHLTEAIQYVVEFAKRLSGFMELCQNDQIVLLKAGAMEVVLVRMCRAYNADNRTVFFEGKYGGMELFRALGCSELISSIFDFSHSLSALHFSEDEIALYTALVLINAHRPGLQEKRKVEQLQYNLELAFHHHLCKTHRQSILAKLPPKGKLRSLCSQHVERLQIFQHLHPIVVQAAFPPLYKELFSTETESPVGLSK
Chain of Nuclear receptor subfamily 1 group I member 2 (Homo sapiens) (O75469 whole entry, looked up, the tested form may be a part): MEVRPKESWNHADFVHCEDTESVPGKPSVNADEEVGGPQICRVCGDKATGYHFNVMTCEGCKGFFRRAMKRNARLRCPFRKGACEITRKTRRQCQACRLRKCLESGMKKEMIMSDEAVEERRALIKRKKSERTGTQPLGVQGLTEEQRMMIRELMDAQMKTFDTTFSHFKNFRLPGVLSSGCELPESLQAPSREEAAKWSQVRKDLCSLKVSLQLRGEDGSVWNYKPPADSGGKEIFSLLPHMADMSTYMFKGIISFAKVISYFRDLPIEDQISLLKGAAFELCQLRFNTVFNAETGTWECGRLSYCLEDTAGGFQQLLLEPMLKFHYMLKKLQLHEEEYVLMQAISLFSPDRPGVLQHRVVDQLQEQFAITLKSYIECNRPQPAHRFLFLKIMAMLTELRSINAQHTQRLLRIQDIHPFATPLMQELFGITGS
Chain of human Peroxisome Proliferator-activated Receptor delta (PPARd), PPARD (gene 5467) (Q03181 whole entry, looked up, the tested form may be a part): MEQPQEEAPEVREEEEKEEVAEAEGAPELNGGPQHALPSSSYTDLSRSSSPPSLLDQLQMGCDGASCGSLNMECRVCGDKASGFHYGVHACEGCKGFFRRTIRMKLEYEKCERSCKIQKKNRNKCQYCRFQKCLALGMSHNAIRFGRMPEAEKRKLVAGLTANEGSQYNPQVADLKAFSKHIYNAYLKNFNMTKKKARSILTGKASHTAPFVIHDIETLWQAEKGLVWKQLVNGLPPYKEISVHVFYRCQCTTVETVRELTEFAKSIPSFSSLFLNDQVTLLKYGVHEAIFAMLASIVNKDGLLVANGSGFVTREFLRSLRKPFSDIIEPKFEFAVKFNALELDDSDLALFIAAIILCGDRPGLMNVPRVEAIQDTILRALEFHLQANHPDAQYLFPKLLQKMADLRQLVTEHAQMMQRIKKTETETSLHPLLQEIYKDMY
Chain of human RAR-related Orphan Receptor beta (RORb), RORB (gene 6096) (Q92753 whole entry, looked up, the tested form may be a part): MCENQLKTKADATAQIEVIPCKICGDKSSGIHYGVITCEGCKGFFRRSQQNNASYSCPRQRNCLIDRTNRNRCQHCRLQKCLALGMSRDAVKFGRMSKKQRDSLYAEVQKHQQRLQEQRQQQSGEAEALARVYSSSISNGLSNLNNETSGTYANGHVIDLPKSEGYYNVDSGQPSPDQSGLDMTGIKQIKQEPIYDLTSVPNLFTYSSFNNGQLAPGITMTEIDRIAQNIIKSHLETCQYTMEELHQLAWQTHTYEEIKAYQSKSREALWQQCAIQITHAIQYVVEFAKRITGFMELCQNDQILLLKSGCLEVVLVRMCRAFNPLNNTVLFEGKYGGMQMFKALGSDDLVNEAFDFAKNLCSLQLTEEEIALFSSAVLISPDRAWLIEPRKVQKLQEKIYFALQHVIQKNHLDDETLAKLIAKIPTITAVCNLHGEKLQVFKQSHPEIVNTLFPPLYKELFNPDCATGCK
Chain of human Peroxisome Proliferator-activated Receptor alpha (PPARa), PPARA (gene 5465) (Q07869 whole entry, looked up, the tested form may be a part): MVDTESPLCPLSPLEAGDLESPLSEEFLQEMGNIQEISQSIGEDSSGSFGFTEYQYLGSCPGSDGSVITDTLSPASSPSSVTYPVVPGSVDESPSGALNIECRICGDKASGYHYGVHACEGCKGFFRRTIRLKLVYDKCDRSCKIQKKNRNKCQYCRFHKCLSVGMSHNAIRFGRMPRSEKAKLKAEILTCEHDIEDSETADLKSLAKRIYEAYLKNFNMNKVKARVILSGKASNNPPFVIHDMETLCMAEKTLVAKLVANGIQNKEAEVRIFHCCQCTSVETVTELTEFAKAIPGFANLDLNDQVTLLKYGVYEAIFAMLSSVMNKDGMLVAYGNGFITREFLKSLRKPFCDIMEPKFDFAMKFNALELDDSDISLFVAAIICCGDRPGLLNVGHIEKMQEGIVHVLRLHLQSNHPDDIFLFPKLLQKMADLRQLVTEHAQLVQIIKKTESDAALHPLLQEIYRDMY

Regarding `C1CCC(C2CCCCC2)CC1`, the compound was called inactive in [1], in test [3], in test [4], in test [5], in [6] and in test [7]. In addition, the call in test [8] and in test [9] was inactive. The AC50 in test [2] is 23.8 µM (active).
For the compound `O=C/C(Cl)=C(/Cl)C(=O)O`, the AC50 in [1] is 35.2 µM (active); in test [2], 26.1 µM (active); in test [3], 144 µM (active); in test [11], 46.7 µM (active). In addition, the outcome in test [10], in [4], in test [6], in test [8] and in [9] was inactive.
In the case of `CCCCCCCCCCCCc1cccc(S(=O)(=O)O)c1`, the compound was called inactive in test [1], in test [3], in [12], in test [13], in test [14] and in test [15]. Moreover, the result in test [16], in test [5], in test [17], in test [6] and in test [18] was inactive. The AC50 in test [2] was 44.3 µM (active).
Turning to `Brc1ccc(Oc2c(Br)cc(Br)cc2Br)c(Br)c1`, the outcome in test [1], in [2], in test [3], in [19], in [6] and in test [7] was inactive. Moreover, the outcome in test [8] and in test [9] was inactive.
As to `[F][Sn]([c]1ccccc1)([c]1ccccc1)[c]1ccccc1`, the AC50 is 0.685 µM (active) in test [1]; 0.335 µM (active) in [3]; 0.316 µM (active) in test [19]; 0.0401 µM (active) in [11]; 0.00404 µM (active) in test [9]. The compound was called inactive in test [2] and in test [6].
`Clc1cccc(Cl)c1Cl`: the compound was classed as inactive in [1], in [2], in test [3], in [12], in test [13] and in test [14]. Also, the outcome in test [15], in test [10], in test [4], in test [16], in [17] and in test [18] was inactive.
With `CC(C)(C)c1ccccc1O`, the AC50 is 164 µM (active) in test [1], 138 µM (active) in test [3], 15.4 µM (active) in test [6] and 100 µM (active) in test [9]. The compound was classed as inactive in test [2], in test [12], in [13], in test [14], in [15] and in [10]. The outcome in test [4], in test [16], in test [17], in [11] and in [8] was inactive.
Turning to `CC(C)O.CC(C)O.OCCN(CCO)CCO.OCCN(CCO)CCO.[Ti]`, the compound was classed as inactive in [1], in test [2], in test [3], in test [12], in test [13] and in test [14]. Besides, the result in test [15], in [10], in test [16], in [5], in test [17] and in test [6] was inactive. Besides, the outcome in [7] and in test [9] was inactive.
As for `CN(C)CCN(C)C`, the outcome in test [1], in [2], in test [3], in test [10], in [4] and in test [20] was inactive. Moreover, the result in test [6], in [7] and in test [8] was inactive.
For the compound `O=C(Nc1ccc(Br)cc1)c1cc(Br)cc(Br)c1O`, the outcome in test [1], in [4], in test [20], in test [18] and in test [7] was inactive. Moreover, the half-maximal activity concentration (AC50) in test [3] was 5.3 µM (active); in test [19], 100 µM (active); in test [10], 4.97 µM (active); in test [11], 11.7 µM (active); in test [6] it was 4.69 µM (active).

The record behind these values is PubChem BioAssay (EPA / NIEHS).
